An excerpt weighted towards active compounds, which were near 2% of everything screened.
Platelet DG rel = platelet dense granule release activity. human platelet-rich plasma, SFLLRN dense granule ATP release, luminescence. hit rate 0.22% among 300,000. AID 1663. inhibition, %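 (compounds screened at 7.5 µM in platelet-rich plasma)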;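 active = mean replicate score, as percent of positive control, at or above 50; inconclusive = mean below 50 but at least one replicate at or above 50; inactive = mean and every replicate below 50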
PolyA inh = blocks polyadenylation in yeast reporter cells; S. cerevisiae SKY197-pL101 polyadenylation reporter, beta-gal luminescence; efflux-impaired pdr1/pdr3 knockout yeast; score 100 = 6 SD above DMSO; activity score, % at 12 µM; AID 1875; hit rate 0.02% among 300,000;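 active = lowest replicate activity score at least 50, where 100 means six control SD above control mean; inconclusive = lowest score under 50 but half or more replicates reach 50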;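 also: yeast exposed to compound for 9 h at 30 °C; higher score means more reporter readthrough which indicates perturbed polyadenylation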
Yeast superoxide = lowers age-related superoxide in aged yeast cells. hit rate 0.18% among 330,000. AID 2690. S. cerevisiae aged cells, superoxide DHE fluorescence; stronger effect = lower value. superoxide response (% of plate mean), % at 10 µM;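 active = superoxide response under a set limit, about three screen SD below normal, cut at about 65% in these data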;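 also: yeast aged for seven days with compound at 30 °C before DHE staining; 100% = average MFI of all compound-treated wells on the plate with controls excluded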
SKKanGAS inh = SKKanGAS growth inhibition. S. pyogenes SKKanGAS, kanamycin growth, BacTiter-Glo, 6 h. inhibition, % at 7.5 µM. hit rate 1.3% among 300,000;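 active = mean replicate score, as percent of positive control median, at least 50; inconclusive = mean below 50 but one replicate at or above 50; inactive = mean and every replicate below 50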;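 also: strain carries kanamycin resistance gene driven by streptokinase promoter and grows in 40 µg/ml kanamycin; loss of luminescence reflects streptokinase promoter inhibition or plain growth inhibition; 0% = median of DMSO wells and 100% = positive control at its reference dose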
Calb FLC = affects C. albicans growth with fluconazole; C. albicans CaCi-2 (fluconazole-resistant clinical isolate) + fluconazole, Alamar Blue growth, 48 h; growth inhibition, % (no concentration beside the values); hit rate 0.57% among 300,000;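 active = growth inhibition above about 58% in most replicates, limit read from the data, passing the limit was not always enough; inconclusive = exactly half the replicates above a set limit; inactive = most replicates below a set limit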;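 also: all wells also contain fluconazole at 8 µg/ml as a sub-toxic cotreatment; 0% = median of DMSO wells and 100% = median of geldanamycin control wells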
Starred values were filed as active, the others as inactive; i = inactive; ? = inconclusive; . = not tested or not shown.

SMILES	Platelet DG rel	PolyA inh	Yeast superoxide	SKKanGAS inh	Calb FLC
Cn1ncc(Cl)c1C(=O)NNC(=O)Nc1cccc2ccccc12	.	.	105	.	110*
NC(=S)N/N=C/c1ccc(C23CC4CC(CC(C4)C2)C3)cc1	0	-13	121	100*	-2
COc1cccc(N2CCN(C(=O)CC(NC(=O)c3ccccc3)c3ccccc3)CC2)c1 (stereo unspecified)	.	.	96	.	.
COc1ccc(NC(=O)c2c(N)no[n+]2[O-])c(OC)c1	-2	-4	99	5	-37
Cc1cccc(-c2nc3ccccc3c(=O)n2NC(=O)/C=C/c2ccc([N+](=O)[O-])cc2)c1	4	-2	101	0	117*
CC(=O)c1c(C)[nH]c(C(=O)Nc2ccc(C)c(C)c2)c1C	1	1	114	0	96*
O=C1C2C3C=CC(CC3)C2C(=O)N1c1ccccc1F (stereo unspecified)	6	-2	95	0	-1
NNc1ccc(Cl)nn1	1	21	88	6	4
C=CCn1c(O)c(N=NC(=S)Nc2ccc(OC)cc2)c2ccccc21	4	-5	107	56*	108*
O=C(CCNC(=O)c1ccc([N+](=O)[O-])cc1)Nc1nccs1	0	-16	116	-5	0
O=C(Cc1ccc(Cl)cc1)NCCS(=O)(=O)N1CCN(c2ccccc2)CC1	32	9	88	0	-13
COc1ccc(NC(=O)Cn2nc(C(=O)O)c3ccccc3c2=O)cc1Cl	4	-6	90	-5	-4
COc1ccc(C2CC(c3ccccc3)=NN2c2ccc(S(N)(=O)=O)cc2)cc1 (stereo unspecified)	-11	-4	135	?	53
Cc1cccn2c(=O)nc(SCC(=O)N3CCN(c4ccccc4)CC3)nc12	1	-8	103	-7	5
Cc1nn(-c2ccc3ccccc3c2)c(=O)c2ccccc12	0	-1	101	11	14
COc1cc(/C=C/C(=O)OCC(=O)c2c(N)n(C)c(=O)n(C)c2=O)ccc1OCC#N	5	2	87	56*	3
COc1ccc(CC(=O)NNC2=Nc3cccc4cccc2c34)cc1OC	-22	-7	112	4	-1
CC(=O)OCCN(C)c1cc(SC(C)C)c2nonc2c1[N+](=O)[O-]	-8	3	106	21	-2
Cc1ccc(S(=O)(=O)N2CCCCC2)cc1NC(=O)COC(=O)C1(C)CC1(Cl)Cl (stereo unspecified)	.	.	110	.	.
COc1cccc(NC(=O)CSc2nnc3ccc(-c4ccncc4)nn23)c1	-3	-8	.	-9	-5
CCN1C(=O)[C@@H]2C(C(=O)c3cnccn3)=NN[C@@H]2C1=O	-12	-3	101	-1	-2
O=C(Nc1ccccc1N1CCN(c2ccc(F)cc2)CC1)C12CC3CC(CC(C3)C1)C2	0	-5	96	13	-16
COc1ccc(/C=C/C(=O)c2ccc([N+](=O)[O-])o2)cc1	-4	7	100	30	-1
O=C(N/N=C/c1ccccc1O)NC12CC3CC(CC(C3)C1)C2	4	-44	91	84*	-6
C=CCN(C(=O)CNC(=O)c1cccs1)C(C(=O)NC1CCCCC1)c1cccnc1 (stereo unspecified)	-2	10	106	1	6
SMILES	Platelet DG rel	PolyA inh	Yeast superoxide	SKKanGAS inh	Calb FLC
O=Nc1c(O)n(Cc2cccc(C(F)(F)F)c2)c2ccccc12	-2	-6	115	-8	117*
N=C1c2ccccc2CN1c1ccc(N2CCOCC2)c(S(=O)(=O)Nc2ccc(Cl)cc2)c1	1	-10	112	-8	-8
Cc1ccc2nc(N/C(=N/S(=O)(=O)c3ccc(F)cc3)c3ccccc3)sc2c1	5	-30	79	51*	12
O=Nc1c(O)n(Cc2ccccc2)c2ccccc12	16	3	102	-3	-19
COC(=O)c1c(NC(NC(=O)C(C)C)C(Cl)(Cl)Cl)sc2c1CCCC2 (stereo unspecified)	-8	-8	100	58*	0
C/C(=N\NC(=O)c1ccccc1F)c1cccc(NC(=O)c2ccccc2)c1	-8	14	103	4	-14
O=C(Nc1nnc(-c2ccco2)o1)c1ccc(Cl)s1	14	-6	101	51*	-2
Cc1cc(NC(=O)CSCC(=O)Nc2ccccc2N2CCCCC2)no1	50*	2	92	5	4
CCOC(=O)c1c(-c2ccccc2Cl)cn2ccccc12	-1	5	81	13	91*
CCCc1nnc(NC(=O)CCC(=O)Nc2ccc(Br)cc2)s1	4	13	120	-2	-8
C/C(CC(=O)Nc1ccc(Cl)c(C(F)(F)F)c1)=N\NC(=O)c1cccc(O)c1	-3	-13	92	-4	?
Cc1ccc(OCCC(=O)N(CC(=O)Nc2ccccc2C(F)(F)F)Cc2ccco2)cc1	9	28	98	14	-1
CN(/N=C/c1cccc(Br)c1)C1=NS(=O)(=O)c2ccccc21	2	9	97	29	5
COC(=O)c1ccc(COc2ccc(/C=C(\C#N)c3nc4ccccc4[nH]3)cc2OC)o1	1	12	81	29	79*
O=Nc1c(O)n(Cc2ccc(Cl)c(Cl)c2)c2ccccc12	7	-13	113	24	79*
CCCn1c(C)cc(C(=O)COC(=O)CN=C2NS(=O)(=O)c3ccccc32)c1C	2	0	98	-1	4
Cc1cc(Cl)ccc1NNC(=O)c1c(C)noc1C	2	-15	108	-7	82*
Clc1ccc(-c2ccc(CNCc3ccccn3)o2)cc1	4	-16	92	57*	-5
CNC(=O)c1c(NC(=O)c2cc(-c3cc(C)c(C)cc3O)n[nH]2)sc2c1CCCC2	4	0	106	-3	2
Nc1ccc2nc(-c3ccccc3)sc2c1	64*	-22	103	6	-2
O=C(N/N=C/c1cc(Cl)cc([N+](=O)[O-])c1O)NC12CC3CC(CC(C3)C1)C2	2	-13	108	50*	11
COc1ccc(Cl)cc1C(=O)N1CCN(c2ccccn2)CC1	5	13	87	-4	0
O=C(NCCOC(=O)c1c(F)cccc1Cl)c1c(F)cccc1Cl	7	-2	94	-1	3
Cc1nc(S/C(C(=O)O)=C2/C(=O)Nc3ccccc32)n[nH]1	61*	13	86	-13	9
CCOC(=O)c1c(-c2ccc(C)cc2)csc1NC(=O)c1ccc(N2C(=O)CCC2=O)cc1	8	8	93	44	9
FC(F)(F)c1cc(-c2ccccc2)nc(N2CCCCCC2)n1	21	-3	99	86*	-2
Cc1ccc2c(c1)NC(=O)c1cccnc1N2	14	15	102	5	2
Cc1ccc(C(=O)NC(=S)NNC(=O)c2ccccc2[N+](=O)[O-])cc1	.	.	106	.	114*

Screening results from PubChem.
